This note sets out measurements from PubChem BioAssay (NCI).

Each structure is given as a SMILES string. This is part of a sample that, as a whole, favours compounds with a hit. Of some 83,000 tested, about 20% had one in any assay.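 Results are percent growth after 48 hours of single-concentration exposure. 100 means growth as in untreated cells, lower positive values show inhibition; negative values down to -100 show cell death.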 Active and inactive are the calls of the source. How the source made its calls: active means growth percent below 10; inactive means the rest.

For the assay, the system named is MDA-MB-468 breast. Briefly: NCI-60 one-dose screen, 48 h (100 = growth as untreated, 0 = no growth, -100 = all killed). To be noted: 10 µM unless noted.
With `Cc1ccc(-c2cc3nc(C(Cl)Cl)nc(-c4ccccc4)n3n2)cc1`, the growth was -16.4% (active).

Regarding `COc1cc(-c2cc(C(=O)N3CCN(C(=O)c4ccccc4NCc4ccco4)CC3)nc3cc(-c4ccccc4)nn23)cc(OC)c1OC`, the growth was 0.207% (active).

Consider `CC(C)(C)OC(=O)CN1CCc2c(sc3ncnc(N/N=C/c4ccccc4Br)c23)C1`, for which the growth is 88.5% (inactive).

On to `O=C(CCc1nc(-c2cccc(Cl)c2)no1)Nc1ccccn1`, for which the growth was 83.1% (inactive).

With `COc1ccc(/C=C2\CCCC3=C2NC(N)=NC3c2ccc(OC)c(OC)c2)cc1OC` (centres undefined), the growth was -16.3% (active).

With `COc1cc2ncnc(-n3ncc4cc(NC(=O)Nc5ccc(Cl)c(C)c5)ccc43)c2cc1OC`, the growth was 93.6% (inactive).

In the case of `Cc1cnc(C(=O)Nc2nc3ccc(S(=O)(=O)Nc4ccc(C5(C(F)(F)F)CC5)cc4)cc3[nH]2)cn1`, the growth is -26.2% (active).

Turning to `COc1ccc(N2C(=O)c3cc(OC)c(OC)cc3NC2SCc2ccccc2)cc1` (centres undefined), the growth was 108% (inactive).

Consider `COc1cc(C2C3=C(COC3=O)N(CCO)c3cc4c(cc32)OCO4)cc(OC)c1OC` (centres undefined), for which the growth was 0.559% (active).

For `CCOC(=O)NC(=S)n1oc(=O)c2ccccc21`, the growth is 106% (inactive).

For the molecule `N#Cc1c(-c2ccc(Cl)cc2)nc(NN2C(=O)c3ccccc3C2=O)nc1N1CCOCC1`, the growth is 99.4% (inactive).

As to `Cc1[nH]c(C(=O)Nc2ccccc2OCc2cccc(C(=O)NC3CCCNC3)c2)c(Cl)c1Cl` (centres undefined), the growth was -80.6% (active).

Take `OC(COc1cccc2ccccc12)CN1CCN(c2ccccc2Cl)CC1` (centres undefined): the growth was 89.7% (inactive).

In the case of `CO[C@H]1CC(=O)n2c3ccccc3c3c4c(c5c6ccccc6n1c5c32)C(=O)NC4=O`, the growth is 34.2% (inactive).
